Rows were chosen to be rich in hits. Some 2.2% of all compounds tested hit in one or more screens of this group.
Abeta yeast res = A-beta toxicity reversal in yeast | yeast expressing A-beta42, growth rescue, OD600, 48 h; response scale: 0% DMSO, 100% iron-clioquinol control | Potency, µM (series often up to 46.1 µM), hits mostly activators | actives 0.063% (n = 410,000); further: nearly all actives have a fitted effect of over 55% in size
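Yeast growth medium received pinned compounds, then yeast cells expressing toxic A-beta were added; plates incubated at 30 C for 48 hr. Growth read as absorbance at 600 nm, normalized to DMSO and equimolar FeCl3 plus clioquinol controls.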
aSyn rescue = inhibitors of alpha-synuclein toxicity in yeast. Yeast expressing alpha-synuclein, growth rescue, BacTiter-Glo, 24 h. Potency, µM (doses to about 46.1 µM), for inactives: top-dose growth rescue (activation), actives largely listed as activators. AID 652106. actives 0.14% (n = 370,000); further: % of control where 0% means no effect; nearly all actives have a fitted effect of over 65% in size
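Screening used galactose-induced yeast with toxic alpha-synuclein levels, exposed to compound for 24 hr at 30 deg C. Cell growth, read with BacTiter-Glo luminescence, gave the measured signal.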
FUS yeast rescue = FUS proteinopathy suppression in yeast | S. cerevisiae FUS-expressing, growth rescue, OD600, 24 h | Potency, µM (series often up to 76.6 µM), hits mostly activators | actives 0.24% (n = 390,000) | AID 1347120;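 further: plate controls were DMSO vehicle for no effect and reference control for full effect; nearly all actives have a fitted effect of over 55% in size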
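Quantitative HTS measuring growth restoration of FUS-toxic yeast. Galactose-induced cells (OD 0.005) were exposed 24hr at 30C to compounds at several concentrations, then absorbance at 600 nm was recorded.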
TDP43 rescue = TDP-43 toxicity inhibition in yeast; Potency, µM (highest dose often 46.1 µM), inactives show at the top dose growth rescue (activation), usual class: activators; actives 1.8% (n = 410,000); AID 652104; TDP-43 expressing yeast growth rescue, BacTiter-Glo, 24 h; further: % of control where 0% means no effect; nearly all actives have a fitted effect of over 50% in size
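Cell-based yeast growth screen: TDP-43 expression induced in galactose, inoculum OD600=0.02 after raffinose pregrowth to mid-log. Read-out BacTiter-Glo luminescence at 24 hr, 30 deg C; inhibition of toxicity seen as signal increase.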
Mito fusion act = inhibitors of mitochondrial division or activators of mitochondrial fusion; actives 0.23% (n = 320,000); S. cerevisiae fusion-defective mutant growth rescue, CellTiterGlo 48 h; AID 485298; Potency, µM (doses to about 46.1 µM), for the others: at the top dose growth rescue (activation), most hits filed as activators; further: % of control where 0% means no effect; nearly all actives have a fitted effect of over 45% in size
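Growth-rescue viability read-out: after 48 h at the non-permissive 37C in glycerol/ethanol YPEG, yeast mitochondrial fusion mutants are measured by CellTiterGlo luminescence; compounds (23 nl pinned per well) restoring growth score as division inhibitors or fusion activators.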
* hit, by the source's call; i = inactive; u = inconclusive; x = no result shown; ! = not active in a repeat. The call rests on the fitted dose curve; in most records, active means well fitted curve in the direction sought with a large enough effect; inconclusive means small, poorly fitted or top-dose-only effect, or another doubt; inactive means no such curve, though single readings can be large; an effect the other way counts as inactive or inconclusive. Potency means the concentration at half of the fitted maximal effect.

SMILES	Abeta yeast res	aSyn rescue	FUS yeast rescue	TDP43 rescue	Mito fusion act
CC(C)COc1ccc(-c2nnc(-c3ccco3)o2)cc1	i	-1%	i	10µM*	6%
CCOc1ccc(C2C(C(=O)Nc3ccccc3)=C(C)Nc3nc(-c4ccccc4Cl)nn32)cc1OC (configuration not stated)	i	x	32µM*	0%	x
Cc1cccc(-n2nnc(-c3nc(-c4cccs4)no3)c2N)c1	i	x	i	5%	x
CCNC(=O)N1c2ccc(OC)cc2C(C)=CC1(C)C	i	-10%	i	13µM*	-4%
COC(=O)c1cc(OC)c(OC)cc1NC(=O)C(C)Sc1ccc(C)cc1 (configuration not stated)	i	19%	u	-1%	11%
Cc1ccc(-c2csc3ncn(Cc4ccc(C(=O)O)cc4)c(=O)c23)cc1C	i	u	i	20µM*	2%
CCOC(=O)c1noc2ncnc(Nc3cccc(OC)c3)c12	i	x	i	16%	x
O=S(=O)(NCCc1csc(-c2ccc(F)cc2)n1)c1ccc(Cl)cc1	6.3µM*	x	i	11µM*	x
COC(=O)c1cc2oc3ccccc3c2n1Cc1cc(C)ccc1C	i	x	i	3%	x
O=C(NC(=S)NNC(=O)c1cnccn1)c1ccc(F)cc1	i	11µM*	i	-7%	0%
CC(=O)CCc1ccc(Oc2nc(-c3cccnc3)nc3ccccc23)cc1	i	9%	i	14µM*	25%
CC(=O)Nc1ccccc1OCC(=O)c1cc(C)n(Cc2cccs2)c1C	i	-10%	i	22µM*	9%
Cc1ccc(Sc2ccc(/C=N/O)cc2[N+](=O)[O-])cc1	i	1%	i	u	23%
CCOC(=O)C1=C(O)c2ccccc2C(=O)/C1=C\c1ccc(C)cc1	i	-76%	x	3.2µM*	18%
Cn1cccc1/C=C(/C#N)C(N)=S	i	-1%	i	0%	1%
CCCCNC(=S)N1CCN(c2ccccc2Cl)CC1	i	2%	i	13µM*	-15%
Cc1ccc(/C(C#N)=C\c2ccc(N3CCOCC3)o2)cc1	i	-14%	i	5%	3%
Cc1ccc(N2C(=O)C(Cl)=C(N3CCOCC3)C2=O)c(C)c1	i	-2%	i	20µM*	-5%
CCCCn1c(CCC(=O)O)ccc1-c1cccs1	i	16%	i	18µM*	5%
O=C(CC1N=C2c3ccccc3N=C(SCc3ccccc3Cl)N2C1=O)NCCc1ccccc1 (configuration not stated)	i	x	i	u	x
Cc1ccnc(Nc2nc(-c3ccc(O)c(O)c3)cs2)c1	i	-14%	u	x	u
CCc1ccc(S(=O)(=O)c2cn(C)c3cc(F)c(F)cc3c2=O)cc1	i	x	i	19%	x
CCCCC(=O)NC(c1ccco1)c1cc(Cl)c2cccnc2c1O (configuration not stated)	u	u	i	u	-4%
Cc1ccccc1OCC(=O)Nc1ccc(N2CCN(C(=O)c3ccco3)CC2)cc1	u	2%	i	16µM*	3%
Cc1ccc2nc(-c3ccccc3)cc(C(=O)N3CCc4ccccc4C3)c2c1	i	25%	u	10%	4%
SMILES	Abeta yeast res	aSyn rescue	FUS yeast rescue	TDP43 rescue	Mito fusion act
CCCCCCOc1ccc(C2C(=O)N(C3CCCCC3)CC(=O)N2CCCC)cc1 (configuration not stated)	i	x	i	-7%	x
Cc1cc2nnc(SCc3ccc(F)cc3)n2c2ccccc12	i	24%	i	35µM*	x
N#Cc1ccccc1OCC(=O)N1CCN(c2ccccc2F)CC1	i	x	i	22µM*	x
CCc1nnc(NC(=O)c2nc(SCc3ccccc3F)ncc2Cl)s1	i	x	i	18µM*	x
COc1ccc(-c2nn3c(-c4ccccc4)nnc3s2)cc1	i	1%	u	14µM*	3%
COc1ccc(N2CCN(CC(O)COc3ccc(C(C)(C)C)cc3)CC2)cc1 (configuration not stated)	i	x	i	13µM*	x
COC(=O)[C@]12C[C@H](CC(=O)N3CCN(C(=O)C4CC4)CC3)C(=O)N(Cc3cccc4ccccc34)C1=C[C@H](C1CCCC1)O[C@@H]2C	x	x	20µM*	x	x
COC(=O)CNC(c1ccccc1)c1cc(Br)ccc1NC(=O)CCN1CCOCC1 (configuration not stated)	i	7%	u	u	u
COC(=O)c1cccc(CN2C(=O)SC(Nc3ccc(C)cc3)C2=O)c1 (configuration not stated)	u	13%	i	22%	0%
Cc1cccc2c(C(=O)N3CCN(c4ccccn4)CC3)cc(-c3cccc(Br)c3)nc12	i	12%	u	18µM*	7%
Cc1cc(C)c2oc(-c3cc(NC(=O)Cc4ccccc4)ccc3Cl)nc2c1	i	x	i	u	x
O=C(c1ccc(NC(=S)Nc2ccc(Cl)c(Cl)c2)cc1)N1CCCC1	i	-63%	i	18µM*	-11%
COc1ccc(-c2nn3c(-c4cc(C)[nH]n4)nnc3s2)cc1	x	-4%	x	x	x
S=C(NCc1cccs1)Nc1ccc(Br)cc1Cl	u	-11%	i	35µM*	17%
O=C(NCc1ccc(Cl)c(Cl)c1)c1cc(C2CCCCN2C(=O)CCc2ccccc2)on1 (configuration not stated)	i	u	u	8%	x
O=C(NCc1cccc(Cl)c1)c1cc(COc2ccc3ncccc3c2)on1	i	-11%	i	14µM*	8%
Cc1ccc(-c2cc(C(=O)NN=Cc3ccc(F)cc3)[nH]n2)cc1C	x	x	i	x	x
CN(C(=O)CSc1nnc(-c2ccc(Cl)cc2)n1C)C1CCS(=O)(=O)C1 (configuration not stated)	i	-2%	i	9%	x
Clc1ccc(-c2nc3c4ccccc4ccn3c2Cc2cccc(Cl)c2)cc1	i	9%	i	6%	x
O=C(CNC1=NCCS1)c1c[nH]c2ccccc12	x	6%	x	x	x
